Data on 37 compounds can be found in PubChem BioAssay (NCI).

This is part of a sample that, as a whole, favours compounds with a hit. Of some 83,000 tested, about 20% had one in any assay.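 Treatment: one concentration, 48 hours, 96-well format. Scoring: percent growth, with anything below 10 considered active.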 The source made the active and inactive calls.

The test concerns MDA-MB-468 breast. The test is described as follows: NCI-60 one-dose screen, 48 h (100 = growth as untreated, 0 = no growth, -100 = all killed). As to conditions: 10 µM unless noted.
On to `COc1ccc(OC)c2c1C(=O)CC2C` (configuration not stated), for which the growth was 99.6% (inactive).

As for `CC(=O)OC/C=C(/C)C[P+](c1ccccc1)(c1ccccc1)c1ccccc1`, the growth was 1.61% (active).

In the case of `COc1cc(-c2c(-c3ccccc3)c[nH]c2C(=O)NCCCO)c(OC)c2c1OCO2`, the growth is 102% (inactive). For the compound `O=c1oc2c(cc1-c1ccccc1)c[n+]([O-])c1ccccc21`, the growth was 104% (inactive). With `Oc1cccc2ccc(N/N=C/c3cc(CN4CCOCC4)c(O)c4ncccc34)nc12`, the growth was -24.6% (active).

As to `CNC(=O)c1cc(-c2ccc(NS(=O)(=O)c3ccc(C)cc3)cc2)nc2cccnc12`, the growth was 71.1% (inactive). With `C/C=C(/C)C(=O)OC1C=C(CO)C(=O)C(OC(=O)/C(C)=C\C)C1C(C)C` (configuration not stated), the growth is -50.9% (active). Next, `COc1cc2nc3cc([N+](=O)[O-])ccc3c(NCCCNCC(C)(C)O)c2cc1OC`: -57.7% (active); `CCN(CC)CCCC(C)Nc1c2ccc(Cl)cc2nc2ccc(OC)cc12` (configuration not stated): -63.3% (active).

Regarding `COc1ccc(-c2nn(-c3cccc(NC(=O)c4ccc(N5CCOCC5)c(C(F)(F)F)c4)c3)cc2-c2ccncc2)cc1Cl`, the growth is 80.6% (inactive). `Cc1ccc(-c2nc([P+](c3ccccc3)(c3ccccc3)c3ccccc3)c(N3C[C@H]4C[C@H](C3)c3cccc(=O)n3C4)o2)cc1`: the growth was -9.01% (active). In the case of `Nc1n[nH]c2ccc([C@@H]3Nc4c(F)cc5[nH]ncc5c4[C@H]4C5CCC(C5)[C@@H]34)cc12` (some centres not stated), the growth is -4.88% (active). In the case of `CC[C@@H](C(=O)[C@@H](C)[C@@H](O)[C@H](C)[C@@H]1O[C@@H]([C@@H](CC)C(=O)N(CC)CC)CC[C@@H]1C)C1O[C@]2(C=CC(=O)[C@]3(CC[C@@](C)([C@H]4CC[C@](O)(CC)[C@H](C)O4)O3)O2)[C@H](C)C[C@@H]1C` (some centres not stated), the growth was -12.9% (active). Turning to `COc1cc(C(=O)/C=C/c2c(-c3ccc(F)cc3)nc3sc(C)cn23)cc(OC)c1OC`, the growth is 14.1% (inactive).

`Clc1cc(Cl)cc(-c2ccc(-c3ccc(/C=N/NC4=NCCN4)cc3)s2)c1`: the growth was -3.62% (active).

`COC(=O)c1nc(=S)[nH]c(C(=O)OC)c1C(=O)c1ccc2ccccc2c1`: the growth is 90% (inactive).

In the case of `N#Cc1ccc(C(=O)CSc2nccc(Nc3ccc(C(=O)O)cc3)n2)cc1`, the growth is 101% (inactive).

Take `CN1C(=O)N2CN3CCCN(C3)CN3C(=S)NC1C23` (configuration not stated): the growth is 102% (inactive).

Turning to `O=C1/C(=C/c2ccc(Cl)c(Cl)c2)CN(C(=O)CCN2CCC(=NO)CC2)C/C1=C\c1ccc(Cl)c(Cl)c1`, the growth is -72.3% (active). Turning to `CN(C)CCCOc1ccc(C(=C(c2ccccc2)C2CCCC2)c2ccc(OCCCN(C)C)cc2)cc1`, the growth is -78.9% (active). For `CN(C)c1ccc(N=C2C=CC(=O)C=C2)cc1`, the growth was 12.5% (inactive). For `CC1(C)COC(=S)N1`, the growth is 99.5% (inactive). With `COc1cc(-c2nc(SC(C)C)nc(Nc3ccccc3C)c2C#N)cc(OC)c1OC`, the growth is 111% (inactive). For `N=C(N)c1ccc(-c2ccc(-c3ccc(F)cc3)s2)nc1`, the growth is 25.1% (inactive). As for `CC(=O)c1c(C)nc2ccccc2c1/C=C/c1ccc(F)cc1`, the growth was 46.1% (inactive). Take `CCOC(=O)c1cc(C(=O)c2cc(OC)c(OC)c(OC)c2)n2ncc3ccccc3c12`: the growth was 66% (inactive). Next, `Brc1ccc(-c2cn3ccnc3c(-c3ccc(Br)cc3)n2)cc1`: 33.2% (inactive). For the compound `COc1cc(/C=C2/C(=O)Nc3ccc(Cl)cc32)ccc1OCc1ccc(Cl)cc1`, the growth is 87.2% (inactive). Consider `Cc1csc(Nc2cccc(Nc3nc(C)cs3)c2)n1`, for which the growth is 47.6% (inactive). Consider `O=C1/C(=C\c2ccco2)SC(=S)N1CCc1ccc(O)cc1`, for which the growth was 54.9% (inactive). Next, `O=C(O)c1ccc(OCc2ccccc2)cc1`: 104% (inactive); `COc1ccc(C2CC(c3cccc(Nc4ccncc4)c3)=NN2c2cc(Cl)cc(Cl)c2)cc1` (configuration not stated): 43.3% (inactive); `Cc1cccc2c3c(sc12)C(c1ccc(F)cc1)C(C#N)=C(/N=C/c1ccc(Cl)cc1)O3` (configuration not stated): 36.2% (inactive). Turning to `CCc1nn2c(C)cc(C)nc2c1Cc1ccc(/C=C/CN2CCN(CCOCCOCCN3CCN(C/C=C/c4ccc(Cc5c(CC)nn6c(C)cc(C)nc56)cc4)CC3)CC2)cc1`, the growth was -6.16% (active). On to `CCCCCCN(CCCCCC)C(=N)c1ccnc2ccccc12`, for which the growth was 12.5% (inactive). For `c1ccc2c(-c3nc(-c4c[nH]c5ncccc45)cs3)c[nH]c2c1`, the growth was 108% (inactive). Regarding `CCn1nc(C#Cc2c(C)ccc3c(Nc4ccc(Cl)cc4)nccc23)c2c(N)ncnc21`, the growth is 27.1% (inactive).
